Usually AC50 stands for the midpoint of the concentration-response curve, whichever way the signal moves.

“And” between values parts separate entries of the source, which are not always exact repeats. Equal entries are not always repeated. Results filed as inconclusive are left out. The source made the active and inactive calls. Rule for the calls, unless noted: active = hit-call score of the fitted dose curve at least 0.9, where 1 is the maximum; inconclusive = response in the unintended direction; inactive = score below 0.9.

Sequence of rat Serotonin Transporter (SERT), Slc6a4 (gene 25553) (P31652 whole entry, looked up): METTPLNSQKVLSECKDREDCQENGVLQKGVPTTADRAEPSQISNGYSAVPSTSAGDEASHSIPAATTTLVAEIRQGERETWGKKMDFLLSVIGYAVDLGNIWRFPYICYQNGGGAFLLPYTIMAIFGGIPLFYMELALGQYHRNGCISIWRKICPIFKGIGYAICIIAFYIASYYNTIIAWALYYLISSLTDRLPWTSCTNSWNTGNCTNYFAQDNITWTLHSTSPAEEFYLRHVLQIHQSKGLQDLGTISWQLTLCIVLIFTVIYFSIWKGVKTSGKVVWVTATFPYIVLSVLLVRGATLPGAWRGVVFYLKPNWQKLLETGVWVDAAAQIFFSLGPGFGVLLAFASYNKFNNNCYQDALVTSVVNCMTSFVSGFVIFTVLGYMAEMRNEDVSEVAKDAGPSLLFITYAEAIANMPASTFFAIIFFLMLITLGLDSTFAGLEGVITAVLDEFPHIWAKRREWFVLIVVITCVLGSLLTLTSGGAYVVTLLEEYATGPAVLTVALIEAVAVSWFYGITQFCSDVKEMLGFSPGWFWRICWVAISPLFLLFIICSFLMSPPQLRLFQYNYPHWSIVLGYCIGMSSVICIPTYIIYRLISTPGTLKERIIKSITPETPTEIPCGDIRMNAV
Sequence of Estrogen receptor (Homo sapiens) (P03372 whole entry, looked up): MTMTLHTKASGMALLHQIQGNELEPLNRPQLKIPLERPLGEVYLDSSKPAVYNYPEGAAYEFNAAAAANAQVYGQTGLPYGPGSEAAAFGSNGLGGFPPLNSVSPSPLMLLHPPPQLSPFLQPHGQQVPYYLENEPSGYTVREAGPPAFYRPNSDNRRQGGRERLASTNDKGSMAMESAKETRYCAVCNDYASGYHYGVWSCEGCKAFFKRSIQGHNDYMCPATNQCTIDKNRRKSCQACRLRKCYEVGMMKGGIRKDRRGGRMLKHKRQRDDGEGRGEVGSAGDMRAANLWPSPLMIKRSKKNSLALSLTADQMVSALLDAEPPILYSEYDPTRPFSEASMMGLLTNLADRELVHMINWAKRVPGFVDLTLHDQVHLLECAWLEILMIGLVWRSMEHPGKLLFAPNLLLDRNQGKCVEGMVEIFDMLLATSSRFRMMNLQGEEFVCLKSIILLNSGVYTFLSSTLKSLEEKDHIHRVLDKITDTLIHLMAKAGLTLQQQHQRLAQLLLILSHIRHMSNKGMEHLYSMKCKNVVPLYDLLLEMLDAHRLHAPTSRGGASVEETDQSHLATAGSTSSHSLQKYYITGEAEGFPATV
Sequence of human Dopamine Transporter (DAT), SLC6A3 (gene 6531) (Q01959 whole entry, looked up): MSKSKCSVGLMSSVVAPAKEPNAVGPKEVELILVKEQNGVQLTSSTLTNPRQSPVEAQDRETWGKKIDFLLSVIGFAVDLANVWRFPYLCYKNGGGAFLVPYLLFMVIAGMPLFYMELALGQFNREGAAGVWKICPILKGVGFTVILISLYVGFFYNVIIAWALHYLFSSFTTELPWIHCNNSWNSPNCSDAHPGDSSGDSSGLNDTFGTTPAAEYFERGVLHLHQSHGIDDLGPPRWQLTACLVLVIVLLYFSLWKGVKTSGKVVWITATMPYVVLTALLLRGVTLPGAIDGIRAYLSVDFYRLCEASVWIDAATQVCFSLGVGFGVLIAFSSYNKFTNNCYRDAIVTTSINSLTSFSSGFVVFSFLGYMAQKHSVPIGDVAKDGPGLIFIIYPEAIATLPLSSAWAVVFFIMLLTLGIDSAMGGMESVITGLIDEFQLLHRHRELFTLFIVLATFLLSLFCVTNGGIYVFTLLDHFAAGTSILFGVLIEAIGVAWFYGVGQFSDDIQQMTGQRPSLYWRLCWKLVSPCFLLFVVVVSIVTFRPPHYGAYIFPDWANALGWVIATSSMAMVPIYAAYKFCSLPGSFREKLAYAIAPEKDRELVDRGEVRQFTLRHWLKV
Sequence of mouse Estrogen Receptor alpha (Era), Esr1 (gene 13982) (P19785 whole entry, looked up): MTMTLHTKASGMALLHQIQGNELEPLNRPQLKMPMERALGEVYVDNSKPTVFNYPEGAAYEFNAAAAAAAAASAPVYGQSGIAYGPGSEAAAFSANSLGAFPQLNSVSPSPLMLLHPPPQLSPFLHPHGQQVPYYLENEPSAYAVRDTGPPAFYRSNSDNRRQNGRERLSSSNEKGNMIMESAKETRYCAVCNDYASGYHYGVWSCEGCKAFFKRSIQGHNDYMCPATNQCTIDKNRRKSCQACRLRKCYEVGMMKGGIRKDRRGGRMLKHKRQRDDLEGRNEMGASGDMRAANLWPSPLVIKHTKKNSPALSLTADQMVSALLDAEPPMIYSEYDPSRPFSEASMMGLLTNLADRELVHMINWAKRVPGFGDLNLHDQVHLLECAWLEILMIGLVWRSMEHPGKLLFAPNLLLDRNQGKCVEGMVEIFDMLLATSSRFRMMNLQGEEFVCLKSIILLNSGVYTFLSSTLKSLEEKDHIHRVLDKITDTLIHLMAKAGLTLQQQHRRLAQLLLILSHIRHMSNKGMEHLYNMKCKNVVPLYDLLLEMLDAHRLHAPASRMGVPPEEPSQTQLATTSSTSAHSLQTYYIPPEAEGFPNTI
Sequence of Agonist Androgen Response Element (ARE), AR (gene 367) (P10275 whole entry, looked up): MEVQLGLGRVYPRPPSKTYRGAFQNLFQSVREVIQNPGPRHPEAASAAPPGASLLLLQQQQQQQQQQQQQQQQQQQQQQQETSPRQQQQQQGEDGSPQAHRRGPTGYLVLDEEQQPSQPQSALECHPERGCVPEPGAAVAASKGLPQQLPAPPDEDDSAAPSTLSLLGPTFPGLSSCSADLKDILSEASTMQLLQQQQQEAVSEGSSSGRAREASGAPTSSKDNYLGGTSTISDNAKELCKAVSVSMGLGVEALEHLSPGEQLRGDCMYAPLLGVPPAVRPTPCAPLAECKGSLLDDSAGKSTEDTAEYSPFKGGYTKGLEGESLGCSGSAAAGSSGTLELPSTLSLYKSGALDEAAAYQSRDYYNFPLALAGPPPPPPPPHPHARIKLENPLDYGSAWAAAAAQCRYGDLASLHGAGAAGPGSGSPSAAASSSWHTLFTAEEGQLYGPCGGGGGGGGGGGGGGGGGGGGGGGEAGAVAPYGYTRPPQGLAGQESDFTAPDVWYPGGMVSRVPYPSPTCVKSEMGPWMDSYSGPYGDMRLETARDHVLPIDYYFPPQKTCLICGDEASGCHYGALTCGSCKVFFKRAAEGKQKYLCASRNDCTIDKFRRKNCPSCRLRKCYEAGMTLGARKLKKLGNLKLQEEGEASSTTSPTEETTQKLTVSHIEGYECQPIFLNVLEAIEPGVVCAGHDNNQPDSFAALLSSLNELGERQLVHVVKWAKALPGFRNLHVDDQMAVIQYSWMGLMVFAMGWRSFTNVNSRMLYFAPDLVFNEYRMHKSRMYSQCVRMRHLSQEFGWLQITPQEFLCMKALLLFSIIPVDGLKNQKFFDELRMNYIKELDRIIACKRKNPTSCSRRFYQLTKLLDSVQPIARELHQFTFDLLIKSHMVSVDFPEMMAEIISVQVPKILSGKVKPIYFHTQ

The first test has as its target human Dopamine Transporter (DAT), SLC6A3 (gene 6531) (UniProt Q01959). The test is described as follows: NVS_TR_hDAT: NovaScreen (NVS) Transporter Assay for human Dopamine Transporter (DAT) (AID 2283374).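 Note: activity means loss of bound radioligand signal relative to DMSO.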 The essentials:
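Cell-free radioligand binding to extracted human DAT protein, read 1 h after dosing by filter-based scintillation counting. Loss of specific binding scored against DMSO baseline; primary screen in duplicate at 25 uM, actives then run in concentration series.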
Take `CN(C)c1ccc(C(=C2C=CC(=[N+](C)C)C=C2)c2ccccc2)cc1`: the concentration at half-maximal activity (AC50) is 6.41 µM (active) and 3.13 µM (active).

In the case of `CCCCCc1ccc(O)cc1`, the half-maximal activity concentration (AC50) is 6.09 µM (active).

As for `Clc1ccc(Nc2nnc(Cc3ccncc3)c3ccccc23)cc1`, the AC50 was 0.987 µM (active).

For `Oc1cccc2c(O)cccc12`, the AC50 is 25 µM (active).

Consider `C[C@]12CC[C@@H]3c4ccc(O)cc4CC[C@H]3[C@@H]1C[C@@H](O)[C@@H]2O`, for which the half-maximal activity concentration (AC50) is 15.4 µM (active).

For `CN(Cc1cnc2nc(N)nc(N)c2n1)c1ccc(C(=O)N[C@@H](CCC(=O)O)C(=O)O)cc1`, the AC50 is 6.69 µM (active).

For `CCCCN(C)C`, the call was inactive.

As for `CCOC(OCC)C(=O)c1ccccc1`, the concentration at half-maximal activity (AC50) was 7 µM (active).

As for `NC(=NCCCCCCN=C(N)/N=C(\N)Nc1ccc(Cl)cc1)/N=C(\N)Nc1ccc(Cl)cc1`, the AC50 was 0.458 µM (active).

In the case of `CCCCCCCCCCCCCCCCCC[N+](C)(C)Cc1ccccc1`, the call was inactive.

For `N=C(N)c1ccc(OCCCCCOc2ccc(C(=N)N)cc2)cc1`, the AC50 was 4.11 µM (active).

On to `O=C(c1ccccc1)c1ccccc1`, for which the compound was called inactive.

The target of another test is rat Serotonin Transporter (SERT), Slc6a4 (gene 25553) (UniProt P31652). The test is described as follows: NVS_TR_rSERT: NovaScreen (NVS) Transporter Assay for rat Serotonin Transporter (SERT) (AID 2283375). In a few lines:
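Steps: rat forebrain membranes dosed with chemical (25 uM duplicate primary; concentration series for actives); 1 h incubation; labelled ligand bound, filtered, counted by scintillation. Activity scored as signal loss vs DMSO.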
Take `O=C1OC2(c3ccccc31)c1cc(I)c(O)c(I)c1Oc1c2cc(I)c(O)c1I`: the half-maximal activity concentration (AC50) was 0.953 µM (active).

As to `Clc1ccc(Nc2nnc(Cc3ccncc3)c3ccccc23)cc1`, the outcome was inactive.

In the case of `NC(=NCCCCCCN=C(N)/N=C(\N)Nc1ccc(Cl)cc1)/N=C(\N)Nc1ccc(Cl)cc1`, the concentration at half-maximal activity (AC50) was 0.322 µM (active).

Turning to `CCCCCCCCCCCCCCCCCC[N+](C)(C)Cc1ccccc1`, the concentration at half-maximal activity (AC50) was 7.73 µM (active).

For `CN(C)CCOC(c1ccccc1)c1ccccc1`, the AC50 was 12.6 µM (active).

In another test the target is mouse Estrogen Receptor alpha (Era), Esr1 (gene 13982) (UniProt P19785). The test is described as follows: NVS_NR_mERa: NovaScreen (NVS) Nuclear Receptor Binding Assay for mouse Estrogen Receptor alpha (Era) (AID 2283378).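 Note: hit means loss of bound radioligand signal relative to DMSO.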 The essentials:
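Test chemicals competed against a specific radioligand for binding to cell-free mouse Era. Duplicate wells at 25 uM were read 18 hours later by filter-based radiodetection, with loss of signal against DMSO scored as activity.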
On to `CCCCCCCCCCCCCC[n+]1ccccc1`, for which the compound was classed as inactive.

On to `CCCCCCOC(=O)c1ccc(O)cc1`, for which the AC50 was 3.82 µM (active).

`CCCCCCc1ccc(N)cc1`: the concentration at half-maximal activity (AC50) was 0.138 µM (active).

In the case of `Nc1cc(Cl)c(-c2cc(Cl)c(N)cc2Cl)cc1Cl`, the half-maximal activity concentration (AC50) is 0.389 µM (active).

Take `CCCCCCCCCCCCOC(=O)c1cc(O)c(O)c(O)c1`: the AC50 is 12.4 µM (active).

`C[C@]12CC[C@@H]3c4ccc(O)cc4CC[C@H]3[C@@H]1CC[C@@H]2OC(=O)CCC1CCCC1`: the AC50 is 0.0452 µM (active).

Turning to `CN(Cc1cnc2nc(N)nc(N)c2n1)c1ccc(C(=O)N[C@@H](CCC(=O)O)C(=O)O)cc1`, the compound was called inactive.

For `NCc1cccc(CN)c1`, the AC50 is 6.34 µM (active).

On to `NC(=NCCCCCCN=C(N)/N=C(\N)Nc1ccc(Cl)cc1)/N=C(\N)Nc1ccc(Cl)cc1`, for which the half-maximal activity concentration (AC50) is 137 nM (active) and 292 nM (active).

`C=CC(C)(CCC=C(C)C)OC(C)=O` (stereo not drawn): the call was inactive.

A further test has as its target Agonist Androgen Response Element (ARE), AR (gene 367) (UniProt P10275). The test is described as follows: OT_AR_ARELUC_AG_1440: Odyssey Thera (OT) 24-hour CHO-K1 Luciferase Assay for Agonist Androgen Response Element (ARE) (AID 2283379). In a few lines: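 Seed CHO-K1 cells; dose compounds for 24 h; add D-luciferin plus ATP in PBS; read luminescence. Signal increase relative to vehicle defines agonist activity, with at least 3 replicate wells per sample.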
`CCCCCCc1ccc(N)cc1`: the result was inactive.

In the case of `CCCCCCCCCC=CCC1CC(=O)OC1=O` (stereo not drawn), the concentration at half-maximal activity (AC50) was 21.2 µM (active).

As for `CN(Cc1cnc2nc(N)nc(N)c2n1)c1ccc(C(=O)N[C@@H](CCC(=O)O)C(=O)O)cc1`, the result was inactive.

In the case of `COc1cc([N+](=O)[O-])ccc1N`, the call was inactive.

With `CCCCc1ccc2ccccc2c1S(=O)(=O)O`, the AC50 is 13.3 µM (active).

`NC(=NCCCCCCN=C(N)/N=C(\N)Nc1ccc(Cl)cc1)/N=C(\N)Nc1ccc(Cl)cc1`: the call was inactive.

Consider `CN(C)CCOC(c1ccccc1)c1ccccc1`, for which the result was inactive.

As for `O=C(c1ccccc1)c1ccccc1`, the outcome was inactive.

In the case of `Cc1cc(C(=C2C=CC(=Nc3ccc(S(=O)(=O)O)cc3)C=C2)c2ccc(Nc3ccc(S(=O)(=O)O)cc3)cc2)cc(S(=O)(=O)O)c1N`, the result was inactive.

In a further test the target is Estrogen receptor beta (Homo sapiens) (UniProt Q92731). Kind of test: OT_ER_ERbERb_1440: Odyssey Thera (OT) 24-hour HEK293T Protein-Complementation Assay for Estrogen Receptor-beta/-beta Homodimer (AID 2283380).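 Note: fluorescence gain from ER beta LBD homodimer complementation read by laser scanning cytometry; scored as signal increase over DMSO baseline for both agonists and antagonists.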 In a few lines: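 HEK293T cells stably expressing human ER-beta LBD (aa 310-547) PCA homodimer pair, dosed 24 h; formaldehyde-fixed, Draq5-stained. Readout: increase in nuclear (agonist) or nuclear plus cytoplasmic (antagonist) fluorescence intensity versus DMSO, gain-of-signal fitting.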
Sequence of Estrogen receptor beta (Homo sapiens) (Q92731 whole entry, looked up, the tested form may be a part): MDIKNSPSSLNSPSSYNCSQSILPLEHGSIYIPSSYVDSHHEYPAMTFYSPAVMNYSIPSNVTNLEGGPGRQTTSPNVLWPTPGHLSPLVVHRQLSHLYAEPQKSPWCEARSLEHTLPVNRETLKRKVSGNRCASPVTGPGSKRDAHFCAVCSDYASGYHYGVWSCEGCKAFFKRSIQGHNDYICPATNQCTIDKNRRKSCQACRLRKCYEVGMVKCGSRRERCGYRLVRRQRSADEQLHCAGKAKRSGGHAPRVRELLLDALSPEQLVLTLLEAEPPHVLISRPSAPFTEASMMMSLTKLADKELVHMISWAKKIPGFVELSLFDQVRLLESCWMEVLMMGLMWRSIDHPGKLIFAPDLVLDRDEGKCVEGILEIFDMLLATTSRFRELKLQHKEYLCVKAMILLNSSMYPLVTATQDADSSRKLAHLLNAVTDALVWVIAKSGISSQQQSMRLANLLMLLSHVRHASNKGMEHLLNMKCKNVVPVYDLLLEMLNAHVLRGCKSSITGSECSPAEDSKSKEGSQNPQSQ
On to `CCCCCCc1ccc(N)cc1`, for which the call was inactive.

Turning to `CCCCCCCCCC=CCC1CC(=O)OC1=O` (stereo not drawn), the call was inactive.

Turning to `CCCCCCCCCCCCOC(=O)c1cc(O)c(O)c(O)c1`, the concentration at half-maximal activity (AC50) is 11.9 µM (active).

As for `C[C@]12CC[C@@H]3c4ccc(O)cc4CC[C@H]3[C@@H]1C[C@@H](O)[C@@H]2O`, the AC50 is 0.03 µM (active).

Turning to `CN(Cc1cnc2nc(N)nc(N)c2n1)c1ccc(C(=O)N[C@@H](CCC(=O)O)C(=O)O)cc1`, the compound was classed as inactive.

Consider `COc1cc([N+](=O)[O-])ccc1N`, for which the AC50 was 28.4 µM (active).

As for `CCCCc1ccc2ccccc2c1S(=O)(=O)O`, the result was inactive.

With `NCc1cccc(CN)c1`, the outcome was inactive.

For `CN(C)CCOC(c1ccccc1)c1ccccc1`, the outcome was inactive.

`Cc1cc(C(=C2C=CC(=Nc3ccc(S(=O)(=O)O)cc3)C=C2)c2ccc(Nc3ccc(S(=O)(=O)O)cc3)cc2)cc(S(=O)(=O)O)c1N`: the result was inactive.

The next test addresses Estrogen receptor (Homo sapiens) (UniProt P03372). Kind of test: OT_ERa_GFPERaERE_0480: Odyssey Thera (OT) 8-hour HeLa Transcription Induction Assay for Estrogen Receptor (AID 2283381; active = hit-call score of the fitted dose curve at least 0.9, where 1 is the maximum; inactive = score below 0.9). The essentials:
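Fluorescent reporter signal, imaged by microscopy and scored with image-analysis algorithms, was taken 8 h after chemical dosing of HeLa cells; activity was fitted upward relative to DMSO.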
In the case of `CCCCCCc1ccc(N)cc1`, the compound was classed as inactive.

With `CCCCCCCCCC=CCC1CC(=O)OC1=O` (stereo not drawn), the result was inactive.

With `CCCCCCCCCCCCOC(=O)c1cc(O)c(O)c(O)c1`, the AC50 was 49.2 µM (active).

On to `CN(Cc1cnc2nc(N)nc(N)c2n1)c1ccc(C(=O)N[C@@H](CCC(=O)O)C(=O)O)cc1`, for which the outcome was inactive.

For `COc1cc([N+](=O)[O-])ccc1N`, the result was inactive.

For `CCCCc1ccc2ccccc2c1S(=O)(=O)O`, the call was inactive.

`NCc1cccc(CN)c1`: the call was inactive.

Regarding `NC(=NCCCCCCN=C(N)/N=C(\N)Nc1ccc(Cl)cc1)/N=C(\N)Nc1ccc(Cl)cc1`, the AC50 is 24.5 µM (active).

As to `C=CC(C)(CCC=C(C)C)OC(C)=O` (stereo not drawn), the compound was classed as inactive.

On to `CN(C)CCOC(c1ccccc1)c1ccccc1`, for which the compound was called inactive.

Turning to `N=C(N)c1ccc(OCCCCCOc2ccc(C(=N)N)cc2)cc1`, the compound was classed as inactive.

For `Cc1cc(C(=C2C=CC(=Nc3ccc(S(=O)(=O)O)cc3)C=C2)c2ccc(Nc3ccc(S(=O)(=O)O)cc3)cc2)cc(S(=O)(=O)O)c1N`, the compound was called inactive.
